# Measurements reported in ChEMBL document CHEMBL1157539, “Thousands of chemical starting points for antimalarial lead identification” (Nature, 2010).
# “And” between values parts separate entries of the source, which are not always exact repeats. Identical values can stand only once. In all, about 13,000 compounds were measured (“IFI”: median about 4, highest 2% from about 17 on). Only a selection was taken, and the highest values are over-represented in it overall.
# Experiment: GSK_TCMDC: Inhibition Frequency Index (IFI). The number of non-kinase HTS assays where a compound showed > 50 % inhibition, expressed as a percentage of the number of such assays in which the compound was tested
# Type: functional
row,SMILES,IFI
1,COc1ccc(Nc2nccc(NCC(O)c3cccc(C(F)(F)F)c3)n2)cc1 (stereo not drawn),15.3%
2,Cc1ccc2nc(N/C(N)=N/C(=O)NC3CCCCC3)nc(C)c2c1,3.42%
3,Cc1cc(N2CCCC2)nc(Nc2ccc(NC(=O)Nc3ccccc3)cc2)n1,16.2%
4,FC(F)(F)COc1c(CNCCCCCCNCc2ccc3ccccc3c2OCC(F)(F)F)ccc2ccccc12,14.9%
5,CN(C)c1ccc(CN2CCC(NC(=O)c3ccc(-c4cccc(C(F)(F)F)c4)s3)CC2)cc1,17.2%
6,Cc1cccc2nc(-c3cccc(-c4ccc(NC(=O)c5ccncc5)cc4)c3)[nH]c12,4.42%
7,Fc1ccc2[nH]c(-c3cccc(-c4ccc(CNCC5CCCO5)cc4)c3)nc2c1 (stereo not drawn),5.88%
8,Clc1ccc(CNCCCCCCNCc2ccc(Cl)cc2)cc1,11.3%
9,O=C(Nc1ccc(-c2cccc(-c3nc4cc(C(F)(F)F)ccc4[nH]3)c2)cc1)Nc1ccc(F)c(F)c1F,5.83%
10,ON=C1c2cc(OCCN3CCCCC3)c(Cl)cc2-c2cc(Cl)c(OCCN3CCCCC3)cc21,9.42%
11,Cc1cccn2c(=O)c3cc(C(=O)NCCc4ccccc4)c(=N)n(CCCOC(C)C)c3nc12,4.3%
12,CC(C)(C)c1ccc(CN2CCC(NC(=O)c3ccc(-c4cccc(F)c4)s3)CC2)cc1,12.5%
13,CC1(C)N=C(N)N=C(N)C1c1ccc(Cl)c(Cl)c1 (stereo not drawn),1.43%
14,N#Cc1ccc(NC(=O)Nc2ccc(OC(F)(F)F)cc2)cc1,20.5%
15,OC(c1cc(C(F)(F)F)nc2c(F)cccc12)C1CCCCN1 (stereo not drawn),0%
16,O=C(/C=C/c1ccc(Cl)c(Cl)c1)NCCCCCN1CCC(c2n[nH]c(-c3ccccc3)c2Br)CC1,12.9%
17,CC(C)C(=O)NC(c1ccc(N(C)C)cc1)c1cc(Cl)c2cccnc2c1O (stereo not drawn),5.38%
18,COc1cc2ccccc2c(OC)c1CNCCCCCCNCc1c(OC)cc2ccccc2c1OC,12.9%
19,O=C(/C=C/C=C/c1ccc(Cl)c(Cl)c1)NCCCCCN1CCCC2CCCCC21 (stereo not drawn),5.19%
20,N=C(NCCCCCCCCNC(=N)Nc1ccc(Cl)cc1)Nc1ccc(Cl)cc1,3.65%
21,CCN(CC)CCN(Cc1ccc(-c2ccc(C(F)(F)F)cc2)cc1)C(=O)Cn1c(CCc2c(F)cccc2F)nc(=O)c2ccccc21,11.7%
22,O=S(=O)(NCCN1CCCC1)c1ccc(-c2ccc(CNCc3ccccc3)cc2)cc1F,6.54%

row,SMILES,IFI
1,NC(=O)c1cccc(C(=O)Nc2cccc(-c3ccc(-c4nc5cc(C(F)(F)F)ccc5[nH]4)cc3)c2)c1,6.67%
2,COc1cc(NCC(O)CNc2cc(OC)c3ccccc3n2)nc2ccccc12,8.51%
3,CC(C)(C)OC(=O)Nc1cccc(-c2csc(NC(=N)N)n2)c1,4.08%
4,Cc1cccc(N2CCN(C3CCC(NC(=O)c4cc5ccccc5[nH]4)CC3)CC2)c1C (stereo not drawn),22.9%
5,O=C(Cc1cccc(O)c1)Nc1ccc(-c2cccc(-c3nc4cc(C(F)(F)F)ccc4[nH]3)c2)cc1,8.93%
6,CCOc1cc(C(=O)NC2CCN(Cc3ccccc3)C2)ccc1-c1nc2cc(Cl)ccc2[nH]1 (stereo not drawn),2.14%
7,CCCCOc1ccc(CNCCCCCCNCc2ccc(OCCCC)c3ccccc23)c2ccccc12,17.8%
8,COc1ccccc1C1CCN(C2CCC(NC(=O)/C=C/c3ccc4c(c3)OC(F)(F)O4)CC2)CC1 (stereo not drawn),9.84%
9,CC(C)(C)N1CCC(N(Cc2ccc(-c3ccc(C(F)(F)F)cc3)cc2)C(=O)Cn2c(CCc3cccc(F)c3F)nc(=O)c3cccnc32)CC1,16.7%
10,O=C(Nc1cc(C(F)(F)F)cc(C(F)(F)F)c1)Nc1ccc(Cl)c(Cl)c1,19.1%
11,COc1ccc(NS(=O)(=O)c2ccc(C(=O)Nc3ccc(C(F)(F)F)cc3)cc2)cc1N1CCN(CC2CC2)CC1,2.1%
12,O=C(/C=C/c1ccc(Cl)c(Cl)c1)NCCCCCCN1CCCN(C(=O)Nc2cccc(C(F)(F)F)c2)CC1,8.26%
13,Cc1cc(N)nc2ccc(-c3ccc(CN)cc3)cc12,4.83%
14,CC1(CCc2ccccc2)N=C(Nc2ccc(Cl)cc2)N=C(N)C1c1ccc(Cl)c(Cl)c1 (stereo not drawn),26.6%
15,O=C(Nc1ccccc1)Nc1cccc(-c2cccc(-c3nc4cc(F)ccc4[nH]3)c2)c1,3%
16,CC(C)N1CCC(N(Cc2ccc(-c3ccc(Cl)cc3)cc2)C(=O)Cn2c(CCc3cccc(F)c3F)nc(=O)c3ccccc32)CC1,7.8%
17,CCCCCCCNc1cc(C)nc2ccc(OC)cc12,7.3%
18,CN1CCC(C(=O)Nc2cccc(-c3cccc(-c4nc5cc(F)ccc5[nH]4)c3)c2)CC1,4.24%
19,COc1ccccc1C1CCN(C2CCC(NC(=O)/C=C/c3ccc(OC(F)(F)F)cc3)CC2)CC1 (stereo not drawn),11.7%
20,O=C(NC1CCC(N2CCN(c3cccc(C(F)(F)F)c3)CC2)CC1)c1cc2ccccc2[nH]1 (stereo not drawn),17.6%
21,CCC(=O)NC(c1ccco1)c1cc(Cl)c2cccnc2c1O (stereo not drawn),4.35%
22,CC1(C)NC(N)=NC(=N)N1OCCCSc1ccccc1,2.26%

row,SMILES,IFI
1,COc1cccc2c(N/N=C/c3ccccc3[N+](=O)[O-])ccnc12,3.62%
2,FC(F)(F)c1ccc2[nH]c(-c3ccc(-c4cccc(CNCc5ccccc5)c4)cc3)nc2c1,12.5%
3,N#Cc1cc(C(=O)c2cc(Cl)ccc2O)cn(-c2cccc(C(F)(F)F)c2)c1=O,7.44%
4,CN1CCN(Cc2cccc(Nc3nccc(Nc4ccc(Oc5ccccc5)cc4)n3)c2)CC1,3.01%
5,Cc1cccc2nc(-c3cccc(-c4ccc(NC(=O)Nc5ccc(Cl)c(Cl)c5)cc4)c3)[nH]c12,7.07%
6,Nc1cccc(-c2ccc3ccnc(N)c3c2)c1,5.56%
7,Oc1ccc(CCNc2nc(NCc3ccc4cc(Cl)ccc4c3)nc(N3CCNCC3)n2)cc1,17.2%
8,NCCNc1ccc([N+](=O)[O-])cc1C(=O)Nc1cccc(C(F)(F)F)c1,1.45%
9,Cc1cc(-c2cccc(CNC3CCN(C)CC3)c2)ccc1S(=O)(=O)NC1CCC1,7.48%
10,CCN(CC)/C(=N/C(=N)NCc1ccc(Cl)cc1)NCCCCCCN/C(=N\C(=N)NCc1ccc(Cl)cc1)N(CC)CC,15.1%
11,CC(C)Cc1cn(-c2nc(C(=N)N)cs2)c2cc(Cl)ccc12,23.9%
12,Cc1cc(N[C@@H](Cc2ccccc2)C(=O)Nc2ccccc2)nc(NCC2CCCCC2)n1,11.6%
13,CC(C)(C)c1ccc(OCCCON2C(N)=NC(N)=NC2(C)C)cc1,18.1%
14,Cc1ccc(NC(=O)Nc2ccc(Cl)cc2)cc1-c1ccc(C(=O)Nc2ccncc2)cc1,21.1%
15,CCCc1cc(OCCCOc2ccccc2)ccc1OCCCON1C(=N)N=C(N)NC1(C)C,21.1%
16,CCn1c(-c2nonc2N)nc2c(-c3cccc(NC(=O)Nc4ccc(Cl)cc4)c3)ncc(OCCCN)c21,19.3%
17,Cc1ccc2[nH]c(-c3cc(-c4cccc(C#N)c4)cnc3N)nc2c1,7.14%
18,CN(C)c1ccc(CN2CCC(CNC(=O)c3cc(-c4cccc(F)c4)cs3)C2)cc1 (stereo not drawn),6.12%
19,CCN(CCNS(C)(=O)=O)c1ccc(N)c(C)c1,7.32%
20,COc1cc2ccccc2c(OC)c1CCNCCCCNCCc1c(OC)cc2ccccc2c1OC,14.5%
21,CCN(CC)c1ccc(C(c2ccc(N(CC)CC)cc2)c2ccc([N+](=O)[O-])cc2)cc1,4.35%
22,Cc1cccc2nc(-c3ccc(-c4ccc(NC(=O)C5CCN(C)CC5)cc4)cc3)[nH]c12,4.24%

row,SMILES,IFI
1,CCOC(=O)c1c(CNc2ccncc2)n(C)c2cc(Br)c(OC(C)=O)cc12,0.74%
2,CCCCOc1cc(OC)c2ccccc2c1CCNCCCCNCCc1c(OCCCC)cc(OC)c2ccccc12,19.1%
3,O=C(CNCC1CCCCC1)Nc1cc(C(F)(F)F)ccc1Cl,4.23%
4,Cc1cc(NC2CCCC2)nc(Nc2ccc(F)cc2)n1,9.09%
5,Cc1cc(=O)c(-c2ccc(Oc3cccc(C(F)(F)F)c3)cc2)c(C)[nH]1,2.56% and 2.24%
6,COc1ccc(-c2cccc(NC(=O)c3cccc(Cl)c3)c2)cc1CN1CCNCC1,6.93%
7,CCn1c(-c2nonc2N)nc2c(-c3cccc(Cl)c3)ncc(OCCCNCc3cnc(C)nc3N)c21,7.62%
8,O=C(NC1CC1)c1cnc(N2CCC(Cc3ccccc3)CC2)c(Cl)c1,9.52%
9,Cn1ncc2ccc(Nc3nccc(-c4ccc5c(c4)c(N)nn5C)n3)cc21,17.8%
10,Cc1ccccc1C1CCN(C2CCC(NC(=O)c3cc(-c4ccc(Cl)cc4)cs3)CC2)CC1 (stereo not drawn),22.4%
11,COc1ccc(/N=C(\N)Nc2ccccc2)nc1Cc1ccccc1,30.2%
12,CCn1c(-c2nonc2N)nc2c(-c3cccc(NC(=O)NCc4ccccc4)c3)ncc(OCCCN)c21,12.9%
13,CC(CN(C)C)C(=O)Nc1cccc(-c2cccc(-c3nc4ccccc4[nH]3)c2)c1 (stereo not drawn),5.41%
14,CC[C@H](C)CNC(=O)c1cccc(-c2ccc(CN3CCC(N4CCCC4)CC3)cc2)n1,9.09%
15,CCc1c(CCNCCCCCCNC(C)Cc2ccc3c(c2CC)OCO3)ccc(OC)c1OC (stereo not drawn),10.7%
16,Cc1cc(=NN=Cc2cccc(Cl)c2)c2ccc(F)cc2[nH]1,1.49%
17,Oc1ccc(CCNc2nc(N/N=C/c3ccc(Cl)cc3)nc(N3CCNCC3)n2)cc1,0.75%
18,COc1cc(NCCCNC(=O)c2ccc(Cl)c(Cl)c2)nc2ccccc12,12.5%
19,Cc1cccc2nc(-c3ccc(-c4ccc(NC(=O)Nc5ccc(Cl)cc5)cc4)s3)[nH]c12,5.94%
20,CC(C)COc1ccc(Cl)cc1Cc1ccc(-c2nc3ccc(F)c(F)c3[nH]2)o1,11.3%
21,CN(C)CCNC(=O)c1ccc(-c2cnc3ccc(NCc4ccc(Cl)c(Cl)c4)nn23)cc1,9.02%
22,Fc1cccc(C=NN=c2cc[nH]c3ccc(C(F)(F)F)cc23)c1,0%
